# D2 antagonist: antagonizes the human D2 dopamine receptor; P14416; HEK293 TREx D2 cells, calcium flux, dopamine EC80; inhibition, % at 10 µM; 340,000 compounds, 2% hits; in the data active means inhibition above about 30%; inactive means below that, where a call was filed; further: 0% is about no effect
# Target sequence (P14416 whole entry, looked up): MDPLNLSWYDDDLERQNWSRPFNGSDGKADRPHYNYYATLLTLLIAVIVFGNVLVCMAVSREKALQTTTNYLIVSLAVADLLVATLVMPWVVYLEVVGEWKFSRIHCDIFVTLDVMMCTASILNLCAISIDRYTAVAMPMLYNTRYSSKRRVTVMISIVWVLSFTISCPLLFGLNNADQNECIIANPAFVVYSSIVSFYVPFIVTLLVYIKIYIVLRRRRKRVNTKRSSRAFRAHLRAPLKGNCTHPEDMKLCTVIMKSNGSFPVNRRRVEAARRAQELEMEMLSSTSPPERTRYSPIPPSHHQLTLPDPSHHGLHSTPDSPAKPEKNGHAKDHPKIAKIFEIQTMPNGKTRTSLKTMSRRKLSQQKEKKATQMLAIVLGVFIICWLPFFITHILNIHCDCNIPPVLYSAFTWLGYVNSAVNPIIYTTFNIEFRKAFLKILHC
#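 Tetracycline-induced HEK293 T-REx cells expressing D2 force-coupled to calcium signalling were dye-loaded, exposed to compound for 180 s, then challenged with an EC80 of dopamine; calcium flux was followed kinetically for a further 180 s.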
# D2 PAM-1: human D2 receptor positive allosteric modulation | DiscoveRx D2 beta-arrestin cells, luminescence, 90 min; 100% = 57 uM dopamine signal | 360,000 compounds, 0.23% hits | potentiation, % (test concentration not listed) | P14416; in the data active means potentiation above about 50%; inconclusive means mostly about 30% to 49%
#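 PathHunter D2 cells, attached overnight at 37 deg C, received compound in DMSO plus dopamine at EC20 (50 nM final) for 90 min at 37 deg C. Beta-arrestin recruitment was read as luminescence after 1 h with detection reagent at ambient temperature.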
# D2 PAM-2: positive allosteric modulators of human D2 dopamine receptor; P14416; HEK293 T-REx D2, calcium flux, EC20 dopamine potentiation; potentiation, % at 10 µM; 340,000 compounds, 0.34% hits;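 active means potentiation over 3 SD above the plate norm, cut at about 30% in these data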; further: 0% is about no effect
#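 Primary screen. Calcium kinetics in induced HEK293 T-REx D2 cells: compound pre-addition 180 s, EC20 dopamine, 180 s more.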
# D2 ag-1: activates the human D2 dopamine receptor. HEK293 T-REx D2 cells, calcium flux agonist mode. activation, % at 2 µM. 340,000 compounds, 0.53% hits. AID 485358;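 active means activation over 3 SD above normal in the single-dose calcium agonist read, cut at about 30% in these data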; further: 0% is about no effect
#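 Agonism is scored from calcium flux in a force-coupled, inducible HEK293 cell line expressing D2, read kinetically for 180 s after compound addition against dopamine controls.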
# D2 ag-2: human D2 receptor agonism in beta-arrestin assay | P14416 | DiscoveRx PathHunter D2 beta-arrestin, luminescence, 90 min; 100% = 57 uM dopamine signal | activation, % (no concentration beside the values) | 360,000 compounds, 0.084% hits; in the data active means activation above about 40%; inconclusive means between about 15% and that limit
#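 Agonist mode: compounds alone added to overnight-plated D2 PathHunter cells for 90 min at 37 C, with 57 uM final dopamine (EC100) defining full response. Beta-arrestin recruitment detected by chemiluminescent reagent, read after 1 h at ambient temperature.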
# * = called active by the depositor; ? = inconclusive; nt = no result given. A selection: hits, their analogues and other compounds. The true share with any hit is near 2.4%.
SMILES,D2 antagonist,D2 PAM-1,D2 PAM-2,D2 ag-1,D2 ag-2
COc1ccc(NS(=O)(=O)c2ccc3[nH]c4c(c3c2)CCCCC4)cc1,nt,nt,4.1,-1.5,nt
Cc1ccccc1CS(=O)(=O)Cc1ccc(C(=O)NCCc2ccc(Cl)cc2)o1,nt,nt,-15.9,nt,nt
O=C1CCC(C(=O)OC(C(=O)Nc2cc(Cl)cc(Cl)c2)c2ccccc2)=NN1 (stereo unspecified),33.5*,4.8,-0.1,0.2,-2.4
COc1cc2c3nnc(-c4ccc(F)cc4)c-3cn(Cc3ccccc3)c2cc1OC,28.6,7.4,1.5,0.1,50.4*
O=C(Nc1ccccc1)c1cccc(N2C(=O)C3C4C=CC(C5CC45)C3C2=O)c1 (stereo unspecified),32.4*,-2.0,-0.2,1.0,2.3
CCCc1nc2sc3c(N4CCC(C)CC4)ncnc3c2c2c1CCCC2,nt,nt,3.0,nt,nt
CCOC(=O)C1CCN(C(=O)COC(=O)c2ccc([N+](=O)[O-])o2)CC1,7.4,1.2,-6.4,0.2,?
CCOC(=O)N1CCC(NCCNC(=O)c2ccc(F)cc2)CC1,66.2*,-21.4,-25.1,4.5,-1.4
Cc1ccc[n+](C(C)C(=O)Nc2ccc(C)c([N+](=O)[O-])c2)c1 (stereo unspecified),42.8*,-36.0,-16.7,2.9,-2.7
Cc1cc(C)cc(N(CC(=O)Nc2c(C)cc(C)cc2C)S(=O)(=O)c2c(C)nn(C)c2C)c1,nt,nt,1.2,0.0,nt
Cc1ccn2c(NC3CCCC3)c(-c3ccncc3)nc2c1,-14.8,8.6,30.0*,-1.4,-1.8
Cc1ccc(-n2ncc(C(=O)NCCN3CCOCC3)c2C2CCN(C(=O)OC(C)(C)C)CC2)c(C)c1,nt,nt,-3.7,0.5,nt
Cc1cc(-n2c(C)cc(C(=O)COc3ccc(F)c(F)c3)c2C)no1,30.0*,0.1,-15.3,0.1,9.3
Cc1cc(NC(=O)CSc2nc(-c3ccco3)cc(C(F)(F)F)n2)no1,36.0*,-18.1,-1.8,1.5,-3.9
CCOc1cc(C(=O)NN2CCOCC2)cc(OCC)c1OCC,36.3*,-0.1,1.1,0.4,-2.3
CCOc1cccc(C2c3[nH]c4ccccc4c3CCN2C(=O)Cc2cccc(OCC)c2OCC)c1 (stereo unspecified),nt,nt,17.8,-0.3,nt
O=C(N/N=C/c1cccc(Br)c1)c1ccc(Br)cc1,49.9*,-14.3,-20.1,-1.9,-0.9
Nc1ccc(C(=O)O)cc1[N+](=O)[O-],-18.5,-5.5,-1.5,0.0,-4.7
CCOC(=O)C1CCN(C(=O)Cn2ncc3c4ccccc4n(Cc4ccc(F)cc4)c3c2=O)CC1,nt,nt,14.8,1.7,nt
CC(C)N1CC(COc2ccc(Br)cc2)OC1=O (stereo unspecified),41.2*,-3.9,1.9,-0.2,1.8
Cc1cc(-c2cc(C(=O)NC3CCCC3)on2)nc(NCC2CC2)n1,33.4*,-1.5,9.8,0.1,-2.2
COc1cccc(Cn2cccc(NC(=O)NC3CCCCC3)c2=O)c1,28.5,-7.4,30.6*,0.0,-0.4
Cc1cc(C)cc(NC(=O)C(Cc2ccccc2)NS(=O)(=O)c2ccc3c(c2)CCC(=O)N3)c1 (stereo unspecified),nt,nt,14.3,-1.1,nt
COc1ccc(C(=O)COc2nc(C)cc(C)c2C#N)cc1,34.9*,-3.9,0.1,0.4,-3.6
CCCCn1c(CCC)nc([N+](=O)[O-])c1Sc1ccc(Cl)cn1,40.2*,-12.6,-11.6,2.1,-2.4
SMILES,D2 antagonist,D2 PAM-1,D2 PAM-2,D2 ag-1,D2 ag-2
CC1CCN(S(=O)(=O)c2ccc3c(c2)N(CC(=O)NC(C)C)C(=O)CS3)CC1,nt,nt,-4.8,0.0,nt
CCN(CC)C(=O)C1CC(c2ccc(OC)cc2)=NO1 (stereo unspecified),31.3*,-20.0,8.5,-0.6,-1.9
Cc1ccc(-c2nc(CN3CCCCC3CCN3CCCC3=O)c(C)o2)o1 (stereo unspecified),nt,-15.7,nt,nt,-20.0
O=C(Cn1c(=O)n(Cc2nc(-c3ccccc3)no2)c(=O)c2ccccc21)Nc1cccc(C(F)(F)F)c1,nt,nt,5.3,nt,nt
OCC1(Cc2ccccc2)CCN(C2CCN(c3ccccc3F)CC2)CC1,47.2*,-15.4,-29.6,-0.6,1.2
COc1ccc(N2CCN(c3nc4ccc(C)cc4n4nnnc34)CC2)cc1,nt,nt,-2.6,0.1,nt
CCOC(=O)c1cnn(Cc2cccc(Cl)c2)c1C,55.8*,-11.3,2.9,-2.2,-2.4
CCN(CC(=O)NC)S(=O)(=O)c1ccc(Br)cc1,-0.8,-5.1,33.8*,0.3,-3.3
O=C(Cc1ccccc1)N1CCN(c2ccccc2F)CC1,-10.9,-2.4,-4.8,9.1,6.7
c1ccc(-c2ccccc2OCCCCN2CCCCCC2)cc1,147.6*,-8.1,-41.0,0.3,0.4
O=C1c2cccc3c(O)ccc(c23)C(=O)N1Cc1ccccc1,33.8*,16.6,-19.0,100.7*,7.6
O=S(=O)(/N=C(\c1ccccc1)N1CCOCC1)c1cccs1,-4.9,0.6,-6.5,0.1,0.2
Cc1ccccc1C(=O)Nc1c(C)nc(Nc2ccccc2)nc1Nc1ccccc1,nt,nt,4.7,0.1,nt
CCc1cccc(CC)c1NC(=O)Cn1nnc2sc3c(c2c1=O)CCCC3,nt,nt,9.9,0.9,nt
O=C(N=NC(=O)c1ccc2c(O)n(C3CCCCC3)c(O)c2c1)c1cccnc1,-21.6,-8.4,39.9*,1.0,-4.8
COc1cccc(CNS(=O)(=O)c2cc3[nH]c(=O)c(=O)[nH]c3cc2C)c1,nt,nt,-4.1,0.2,nt
Cc1cccc(NC(=S)N(CCCN2CCOCC2)Cc2ccccn2)c1,39.6*,-11.7,-6.0,0.8,-3.3
Cc1ccc(NC(=O)c2oc3ccccc3c2NC(=O)C2CCCCC2)cc1,nt,nt,12.9,-1.1,nt
Cc1cc(O)ccc1N/C=C1\CCCC1=O,19.8,63.5*,23.8,-0.8,11.9
COc1ccc(OC)c(N(C(=O)c2ccco2)C(C(=O)NC2CCCC2)c2cc(OC)c(OC)c(OC)c2)c1 (stereo unspecified),36.2*,3.4,-0.8,1.0,0.6
Cc1ccc(CC(=O)O/N=C(\N)Cc2ccc([N+](=O)[O-])cc2)cc1,-16.0,11.8,-5.9,-1.1,6.7
N/C(Cc1ccc([N+](=O)[O-])cc1)=N\OC(=O)c1ccc(Br)cc1,11.9,170.8*,-10.0,-1.5,?
Cc1ccc(C)n1-c1c(C(=O)NCCCN2CCN(c3ccc(F)cc3)CC2)sc2ncccc12,nt,nt,-27.5,nt,nt
Cc1cccc(C(=O)NC(=S)NNC(=O)c2cccs2)c1,21.7,-26.5,-10.9,29.3,-4.3
O=[N+]([O-])c1cc(-c2nc(-c3ccncc3)no2)ccc1Cl,18.4,-0.9,4.3,0.7,1.8
NC(=O)c1noc(C(=O)N(CC(=O)NC2CCCC2)Cc2ccc3c(c2)OCO3)c1N,36.7*,-9.7,-3.0,1.2,-1.1
COc1ccc(-c2noc(-c3ccccc3C(=O)NCc3ccco3)n2)cc1OC,-4.8,-12.7,32.2*,-0.2,-2.0
Cc1csc(=O)n1CCC(=O)OCC(=O)Nc1ccc(S(N)(=O)=O)cc1,53.9*,0.5,2.2,-0.8,-0.3

# Source: PubChem
